# Measured values: ChEMBL document CHEMBL3988442, “University of Dundee, Small-Polar-MMV Screening Library” (2021)
# For some assays here: Results with a measured potency or affinity are listed apart.
# Tests used:
# Set-up in all cases: scale not given: direction of the effect not stated beside the values
# [1] = molecular target: Protein translocase subunit SecA (Escherichia coli (strain K12)) (UniProt P10408); experiment: Assay to Identify E. coli SecA ATPase Inhibitors; format: functional; details: 30 µM
# Protein translocase subunit SecA (Escherichia coli (strain K12)), sequence (P10408 whole entry): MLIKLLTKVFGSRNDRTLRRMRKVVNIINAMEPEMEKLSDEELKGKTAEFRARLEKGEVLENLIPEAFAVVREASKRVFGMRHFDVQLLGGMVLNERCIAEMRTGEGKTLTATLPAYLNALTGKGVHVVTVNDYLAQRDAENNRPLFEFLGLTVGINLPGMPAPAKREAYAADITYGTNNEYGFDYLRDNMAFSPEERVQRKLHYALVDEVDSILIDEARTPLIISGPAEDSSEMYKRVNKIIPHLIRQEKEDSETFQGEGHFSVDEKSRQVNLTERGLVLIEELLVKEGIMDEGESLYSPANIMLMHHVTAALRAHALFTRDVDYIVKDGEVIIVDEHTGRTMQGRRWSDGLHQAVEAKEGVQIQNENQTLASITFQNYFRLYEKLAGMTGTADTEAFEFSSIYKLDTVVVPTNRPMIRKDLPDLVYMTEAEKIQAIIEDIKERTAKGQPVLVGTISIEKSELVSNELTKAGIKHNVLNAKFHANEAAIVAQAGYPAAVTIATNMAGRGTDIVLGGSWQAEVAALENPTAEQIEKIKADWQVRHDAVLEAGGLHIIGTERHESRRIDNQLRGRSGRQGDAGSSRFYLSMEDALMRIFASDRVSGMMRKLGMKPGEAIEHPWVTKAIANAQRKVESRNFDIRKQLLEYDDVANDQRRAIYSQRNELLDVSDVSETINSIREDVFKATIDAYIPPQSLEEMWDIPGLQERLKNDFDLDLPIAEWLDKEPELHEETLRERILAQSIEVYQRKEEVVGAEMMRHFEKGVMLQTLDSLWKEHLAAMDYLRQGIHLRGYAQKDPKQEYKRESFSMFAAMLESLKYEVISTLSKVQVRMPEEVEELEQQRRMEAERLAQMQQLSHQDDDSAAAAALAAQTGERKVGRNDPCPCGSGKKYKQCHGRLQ
# [2] = molecular target: T1, Ubiquitin-activating enzyme e1, putative (Leishmania donovani (strain BPK282A1)) (UniProt E9BSI1); experiment: Leishmania donovani Ubiquitin Activating Enzyme (LdE1); format: functional; details: 30 µM
# T1 sequence (whole entry): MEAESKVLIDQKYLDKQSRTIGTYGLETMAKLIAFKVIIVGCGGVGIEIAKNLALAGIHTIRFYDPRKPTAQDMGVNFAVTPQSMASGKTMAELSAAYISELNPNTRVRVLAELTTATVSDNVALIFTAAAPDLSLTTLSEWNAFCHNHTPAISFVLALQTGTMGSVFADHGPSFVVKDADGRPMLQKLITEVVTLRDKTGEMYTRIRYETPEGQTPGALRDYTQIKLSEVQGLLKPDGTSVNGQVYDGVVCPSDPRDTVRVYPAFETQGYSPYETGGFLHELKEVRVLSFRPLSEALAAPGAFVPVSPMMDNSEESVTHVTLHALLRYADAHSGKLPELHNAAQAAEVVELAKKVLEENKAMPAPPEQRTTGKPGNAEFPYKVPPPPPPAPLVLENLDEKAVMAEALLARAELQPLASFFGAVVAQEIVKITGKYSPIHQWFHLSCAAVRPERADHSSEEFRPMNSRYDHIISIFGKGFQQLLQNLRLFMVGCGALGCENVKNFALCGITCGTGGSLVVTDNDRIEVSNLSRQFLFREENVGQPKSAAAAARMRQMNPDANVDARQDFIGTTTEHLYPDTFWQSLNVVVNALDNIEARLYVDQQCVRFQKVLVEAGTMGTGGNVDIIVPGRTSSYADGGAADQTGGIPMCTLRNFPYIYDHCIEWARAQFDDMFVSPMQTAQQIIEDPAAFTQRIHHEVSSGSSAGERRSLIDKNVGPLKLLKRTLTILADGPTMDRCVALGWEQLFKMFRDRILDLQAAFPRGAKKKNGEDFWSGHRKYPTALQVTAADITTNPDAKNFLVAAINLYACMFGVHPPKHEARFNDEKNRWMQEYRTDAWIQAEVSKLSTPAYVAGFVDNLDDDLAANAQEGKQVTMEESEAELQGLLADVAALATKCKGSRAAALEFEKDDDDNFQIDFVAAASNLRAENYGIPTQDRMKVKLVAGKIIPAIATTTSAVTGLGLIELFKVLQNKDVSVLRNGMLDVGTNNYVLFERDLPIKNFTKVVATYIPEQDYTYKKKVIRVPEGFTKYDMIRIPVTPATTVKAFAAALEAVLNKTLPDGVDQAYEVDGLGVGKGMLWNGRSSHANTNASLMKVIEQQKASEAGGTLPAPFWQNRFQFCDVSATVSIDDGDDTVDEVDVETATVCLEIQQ
# [3] = molecular target: AMP-activated protein kinase, AMPK (Homo sapiens) (UniProt P54646+O43741+P54619+Q9UGJ0+Q9Y478+Q13131+Q9UGI9); experiment: AMP-dependent Kinase enzyme assay. An in vitro enzyme assay that detects ADP turnover that is directly proportional to AMPK activity. This uses naive AMPK that is activated during the assay with MK-8722; format: functional; details: 30 µM
# [4] = molecular target: Sialic acid-binding Ig-like lectin 9 (Homo sapiens) (UniProt Q9Y336); experiment: Hs-Siglec9 ALPHAscreen SOP 20170721; details: 10 µM
# Sialic acid-binding Ig-like lectin 9 (Homo sapiens), sequence (Q9Y336 whole entry): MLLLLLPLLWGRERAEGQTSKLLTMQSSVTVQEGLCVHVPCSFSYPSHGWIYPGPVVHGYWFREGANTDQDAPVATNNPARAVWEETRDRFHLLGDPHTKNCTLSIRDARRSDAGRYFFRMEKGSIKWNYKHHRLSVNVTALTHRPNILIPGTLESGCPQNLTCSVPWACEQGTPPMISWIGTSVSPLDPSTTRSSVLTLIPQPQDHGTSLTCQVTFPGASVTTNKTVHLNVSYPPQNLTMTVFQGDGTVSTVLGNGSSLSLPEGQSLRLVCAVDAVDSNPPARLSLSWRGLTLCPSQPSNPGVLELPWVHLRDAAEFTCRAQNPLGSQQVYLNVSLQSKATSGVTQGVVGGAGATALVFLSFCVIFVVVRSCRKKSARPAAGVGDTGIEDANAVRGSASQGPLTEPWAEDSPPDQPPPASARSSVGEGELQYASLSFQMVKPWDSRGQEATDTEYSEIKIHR
# Trypanosoma cruzi = experiment: Trypanosoma cruzi phosphomannomutase and mannose-1-phosphate guanylyltransferase assay; format: functional; details: 10 µM
# [5] = molecular target: T2, Arginase-2, mitochondrial (Homo sapiens) (UniProt P78540); experiment: in vitro enzyme assay to detect the production of urea directly proportional to the activity of Arginase II; format: functional; details: 33.3 µM; note: in the data most compounds retested in dose-response had high values
# T2 sequence (whole entry): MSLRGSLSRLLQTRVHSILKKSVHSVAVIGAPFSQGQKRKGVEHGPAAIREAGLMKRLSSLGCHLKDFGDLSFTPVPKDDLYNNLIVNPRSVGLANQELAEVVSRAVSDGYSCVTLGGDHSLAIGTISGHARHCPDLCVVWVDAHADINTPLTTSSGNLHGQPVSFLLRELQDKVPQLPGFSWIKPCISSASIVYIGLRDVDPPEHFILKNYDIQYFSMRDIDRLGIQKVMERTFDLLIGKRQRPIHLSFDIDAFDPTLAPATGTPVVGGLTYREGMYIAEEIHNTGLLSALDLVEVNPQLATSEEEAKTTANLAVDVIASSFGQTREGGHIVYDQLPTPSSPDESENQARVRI
# [6] = molecular target: T3, Proteasome subunit beta (Trypanosoma cruzi) (UniProt O96673); experiment: Trypanosoma cruzi proteasome chymotrypsin-like activity (TcProtChymo) assay.; note: in the data most compounds retested in dose-response had high values; format: functional; details: 9.37 µM
# T3 sequence (whole entry): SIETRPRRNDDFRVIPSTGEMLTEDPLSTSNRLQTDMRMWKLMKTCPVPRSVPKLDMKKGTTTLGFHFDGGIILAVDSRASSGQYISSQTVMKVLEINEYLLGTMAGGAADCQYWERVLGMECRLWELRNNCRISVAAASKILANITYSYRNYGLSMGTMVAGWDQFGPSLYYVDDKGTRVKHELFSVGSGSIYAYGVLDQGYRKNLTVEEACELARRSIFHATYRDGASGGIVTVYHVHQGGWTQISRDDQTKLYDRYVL
# Homo sapiens = species: Homo sapiens; experiment: To identify inhibition of the IFN signalling (Jak-Stat) pathway via expression of an eGFP reporter gene under the control of an IFN-stimulated response element (ISRE) containing MxA promoter.; format: functional; details: 30 µM
# [7] = molecular target: T4, Tyrosyl-tRNA synthetase, putative (Trypanosoma cruzi (strain CL Brener)) (UniProt Q4DSP6); experiment: Trypanosoma cruzi tyrosyl tRNA synthetase (TcYRS) _High Tyrosine SOP; format: functional; details: 30 µM; note: in the data most compounds retested in dose-response had high values
# T4 sequence (whole entry): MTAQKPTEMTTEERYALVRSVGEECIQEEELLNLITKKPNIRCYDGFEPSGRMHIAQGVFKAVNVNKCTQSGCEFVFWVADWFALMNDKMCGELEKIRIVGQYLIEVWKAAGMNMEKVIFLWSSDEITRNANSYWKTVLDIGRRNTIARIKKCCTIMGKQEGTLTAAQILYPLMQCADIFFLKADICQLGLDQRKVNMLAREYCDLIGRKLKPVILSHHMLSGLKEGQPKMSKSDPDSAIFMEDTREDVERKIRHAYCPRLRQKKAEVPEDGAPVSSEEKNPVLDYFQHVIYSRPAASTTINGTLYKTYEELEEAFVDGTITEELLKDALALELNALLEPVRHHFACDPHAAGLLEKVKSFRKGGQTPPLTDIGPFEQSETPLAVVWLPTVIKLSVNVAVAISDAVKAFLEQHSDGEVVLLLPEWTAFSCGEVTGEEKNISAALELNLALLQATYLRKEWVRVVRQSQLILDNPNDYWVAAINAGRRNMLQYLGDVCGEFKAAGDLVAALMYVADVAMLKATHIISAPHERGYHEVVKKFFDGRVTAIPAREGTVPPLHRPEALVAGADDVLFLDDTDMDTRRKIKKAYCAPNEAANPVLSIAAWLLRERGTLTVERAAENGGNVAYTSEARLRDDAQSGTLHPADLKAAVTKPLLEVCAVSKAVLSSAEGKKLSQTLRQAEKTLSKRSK
# [8] = molecular target: T4, Tyrosyl-tRNA synthetase, putative (Trypanosoma cruzi (strain CL Brener)); experiment: Trypanosoma cruzi tyrosyl tRNA synthetase (TcYRS) SOP; format: functional; details: 30 µM
# [9] = molecular target: Chromo domain-containing protein 1 (Saccharomyces cerevisiae (strain ATCC 204508 / S288c) (Baker's yeast)) (UniProt P32657); experiment: ScCHD-1 Enzyme Inhibition Assay; format: functional; details: 30 µM; note: in the data most compounds retested in dose-response had high values
# Chromo domain-containing protein 1 (Saccharomyces cerevisiae (strain ATCC 204508 / S288c) (Baker's yeast)), sequence (P32657 whole entry, the tested form may be a part): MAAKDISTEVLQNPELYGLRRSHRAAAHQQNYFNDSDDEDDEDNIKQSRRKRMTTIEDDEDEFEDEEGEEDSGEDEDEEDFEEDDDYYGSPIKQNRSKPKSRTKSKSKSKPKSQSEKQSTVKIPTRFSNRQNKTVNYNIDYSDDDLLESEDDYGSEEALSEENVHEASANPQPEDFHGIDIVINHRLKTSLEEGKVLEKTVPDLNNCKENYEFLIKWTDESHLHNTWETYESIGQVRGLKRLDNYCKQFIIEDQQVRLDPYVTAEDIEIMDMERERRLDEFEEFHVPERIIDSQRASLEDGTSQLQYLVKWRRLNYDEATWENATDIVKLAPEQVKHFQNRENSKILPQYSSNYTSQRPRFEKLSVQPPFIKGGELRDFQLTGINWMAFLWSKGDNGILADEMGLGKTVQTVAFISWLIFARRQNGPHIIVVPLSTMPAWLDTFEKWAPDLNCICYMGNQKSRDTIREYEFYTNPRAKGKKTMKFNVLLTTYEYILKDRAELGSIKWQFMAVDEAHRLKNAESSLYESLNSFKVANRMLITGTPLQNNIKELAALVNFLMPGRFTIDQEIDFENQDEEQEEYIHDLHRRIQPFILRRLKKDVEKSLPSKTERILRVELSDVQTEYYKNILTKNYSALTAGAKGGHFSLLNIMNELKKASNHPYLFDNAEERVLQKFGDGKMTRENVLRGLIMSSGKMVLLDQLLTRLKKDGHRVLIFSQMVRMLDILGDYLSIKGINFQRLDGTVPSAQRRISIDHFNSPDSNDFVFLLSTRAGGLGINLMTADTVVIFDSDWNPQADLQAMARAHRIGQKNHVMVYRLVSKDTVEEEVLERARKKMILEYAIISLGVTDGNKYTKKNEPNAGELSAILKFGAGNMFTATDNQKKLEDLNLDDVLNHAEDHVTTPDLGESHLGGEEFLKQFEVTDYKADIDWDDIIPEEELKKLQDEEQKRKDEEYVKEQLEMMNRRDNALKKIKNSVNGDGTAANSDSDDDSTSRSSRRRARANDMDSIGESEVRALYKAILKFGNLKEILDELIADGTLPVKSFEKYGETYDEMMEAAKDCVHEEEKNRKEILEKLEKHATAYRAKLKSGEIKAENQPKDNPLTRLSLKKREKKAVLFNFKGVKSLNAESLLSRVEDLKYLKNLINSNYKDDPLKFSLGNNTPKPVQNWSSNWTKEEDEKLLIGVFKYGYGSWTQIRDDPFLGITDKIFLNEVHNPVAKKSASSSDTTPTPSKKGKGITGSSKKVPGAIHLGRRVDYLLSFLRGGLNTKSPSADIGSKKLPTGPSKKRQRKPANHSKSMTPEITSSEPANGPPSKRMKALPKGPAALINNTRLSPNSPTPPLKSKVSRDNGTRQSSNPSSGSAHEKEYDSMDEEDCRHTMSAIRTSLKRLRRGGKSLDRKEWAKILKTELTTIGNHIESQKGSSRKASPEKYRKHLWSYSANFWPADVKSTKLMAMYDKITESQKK
SMILES,Percent Effect [1] [%],Percent Effect [2] [%],Percent Effect [3] [%],Percent Effect [4] [%],Percent Effect (Trypanosoma cruzi) [%],Percent Effect [5] [%],Percent Effect [6] [%],Percent Effect (Homo sapiens) [%],Percent Effect [7] [%],Percent Effect [8] [%],Percent Effect [9] [%]
CN(C)C(=O)c1cccc(NC(=O)N(CCO)Cc2ccsc2)c1,-0.273,9.72,-9.76,7.88,3.79,11,11.8,-1.39,5.26,12.8,-3.15
Cc1nc(C)n(CC2CCCN2Cc2cc(C)on2)n1 (stereo unspecified),-7.09,5.2,-68.4,-5.71,-2.06,3.58,12.2,19.8,0,7.06,-23.5
CC(=O)N1CCN(S(=O)(=O)c2ccc(C)c(F)c2)CC1,-4.54,10.5,2.19,-1.23,5.75,9.47,13.1,12.6,2.13,15.6,-3.17
COCCC1(CO)CCCN(Cc2ccc(F)c(C)c2)C1 (stereo unspecified),-3.62,0,-3.75,-6.12,-0.88,-1.24,2.15,-4.5,3.23,1.24,2.9
CCN(CCC(F)(F)F)C(=O)Nc1cccc(N2CCOCC2)c1,-2.27,5.41,-8.53,14.9,2.12,-2.38,5.52,16.4,2.65,7.32,-3.36
CS(=O)(=O)N[C@@H]1CCO[C@]2(CCN(C(=O)C3=CCCC3)C2)C1,-2.88,13.5,3.79,-4.46,-2.25,14.3,23.2,-15.3,5.41,12.8,-3.57
Cn1cc(C(=O)N[C@@H]2CN(Cc3cccs3)[C@@H]3CCCO[C@@H]32)cn1,-4.79,13.3,-3.04,-0.505,0.579,-49.6,9.74,-5.26,1.04,12.5,-7.8
CC(C)(C)c1nnc(CN2CCCC(c3cc(C(N)=O)[nH]n3)C2)o1 (stereo unspecified),-6.11,10.8,-2.58,-2.88,-7.08,-10,3.78,9,-2.46,-1.24,-5.5
CCOCCN1CCN(Cc2cccc(C(=O)N(C)C)c2)CC1,-10.3,0,-8.88,18,9.38,-2.03,0,2.86,6.93,23.2,46.2
CC(C)c1ccc(CN2CCC3(CCCN(c4nncs4)C3)C2)cc1 (stereo unspecified),-5.12,2.7,-2.41,37.5,9.87,-1.74,1.97,-25,4.3,13.6,-4.2
Cc1ccc(N2CCCC(NCc3cscn3)C2)nn1 (stereo unspecified),-1.67,13.5,-43.1,-1.8,-1.04,18.4,11.3,3.87,12.3,23.5,-5.79
CCCS(=O)(=O)NCC1CCOc2ccccc2C1 (stereo unspecified),-7.2,0,3.87,5.88,-5.61,17.9,5.32,-3.37,0,6.17,3.34
COc1cccc(CN2CCCC(Nc3cccc(F)c3)C2)c1O (stereo unspecified),-5.42,10.8,-4,18.7,7.33,2.23,5.24,0.464,3.23,11.1,-12.4
O=C(CCn1cncn1)NC1(c2cccc(Br)c2)CCC1,-3.55,20.8,1.67,13.7,3.44,1.38,10.5,-1.82,3.23,16.1,-9.17
CC(C)Nc1nc(N2CCOCC2)nc2c1CN(Cc1ccoc1)CC2,-4.76,5.33,12.8,1.46,-1.97,6.76,7.84,8.61,7.45,16.7,-3.95
CN(C)c1ncccc1CNC(=O)N1CCCC1c1ccsc1 (stereo unspecified),-9.33,18.2,-4.46,4.94,-2.43,0.712,2.2,1.32,5.83,14.6,-6.19
